Screening results (PubChem)
Rows were chosen to be rich in hits. Some 2.5% of all compounds tested hit in one or more screens of this group.
p53ts 39C kill: p53ts cell cytotoxicity, nonpermissive temperature; AID 902; actives 1.5% (n = 130,000); H1299-p53A138V viability at 39C, ATP luminescence, 24 h; Potency, µM (titrated, usually from 46.1 µM), inactives show top-dose activity change, negative = cell killing, hits mostly cytotoxic; further: on the % scale 0 is the no-effect control and ±100 the full control effect; nearly all actives have a fitted effect of over 55% in size
p53ts 32C tox: p53ts cell cytotoxicity, permissive temperature | H1299-p53A138V at 32C, ATP luminescence viability, 24 h | Potency, µM (doses to about 46.1 µM), without a hit: at the top dose activity change, negative = cytotoxicity, actives largely listed as cytotoxic | actives 0.93% (n = 130,000) | AID 924;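 further: 0% = DMSO and -100% = full killing by reference compound; nearly all actives have a fitted effect of over 55% in size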
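Viability by ATPlite luminescence after 24 h compound treatment (up to 46 uM) at the permissive 32C. Cells are H1299 carrying p53 A138V. Scale runs from DMSO basal to 100 uM tamoxifen as full kill; AC50 from Hill fits.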
Casp1 inh: allosteric or competitive inhibitors of human caspase-1 | P29466 | Caspase-1 enzyme, Ac-WEHD-AFC fluorogenic rate | Potency, µM (titrated, usually from 57.5 µM), for inactives: top-dose activity change, negative = inhibition, usual class: inhibitors | actives 0.03% (n = 75,000);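 further: plate controls were vehicle for no effect and no substrate for full effect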
IkB signaling: IkB pathway inhibition in ABC-DLBCL cells; actives 0.04% (n = 110,000); Potency, µM (series often up to 57.1 µM), for the others: at the top dose IkBa stabilization activation; ABC-DLBCL IkBa-CBG/CBR dual luciferase ratio, 4 h; response scale: scaled: untreated 0%, proteasome inhibitor 100%; active means well fitted curve in the direction sought with a large enough effect in the signal ratio, not every such curve was filed as active; inconclusive means small, poorly fitted or top-dose-only effect, or a change in a side signal; the % refers to the signal ratio;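 further: the direction sought is a rising ratio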
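In this assay, an IκBα–CBG68 fusion accumulates when IKK-driven degradation is blocked; native CBR normalizes for cell number. OCI-Ly3 cells were treated 4 h with compound and doxycycline, then green and red light read after Chroma-Glo addition.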
Caspase-7 inhib: allosteric or competitive inhibitors of human caspase-7 | actives 0.02% (n = 75,000) | AID 889 | Potency, µM (doses to about 57.5 µM), for the others: top-dose activity change, negative = inhibition, actives largely listed as inhibitors | recombinant caspase-7, Ac-DEVD-AFC fluorescence rate; active means well fitted inhibition curve with a large enough effect in the main read-out, with a control signal flat, not every such curve was filed as active; inconclusive means small, poorly fitted or top-dose-only effect, or a change in a side signal; further: % of control where 0% means no effect
FLuc inh: firefly luciferase inhibition | purified firefly luciferase, luminescence, 8 min | actives 2.2% (n = 72,000) | Potency, µM (titrated, usually from 57.1 µM), inactives show at the top dose activity change, negative = inhibition, most hits filed as inhibitors | AID 411 | P08659; further: on the % scale 0 is the no-effect control and ±100 the full control effect; nearly all actives have a fitted effect of over 40% in size
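Substrate buffer containing 10 uM ATP (pH 7.2 imidazole, Mg2+, KCl, detergent, BSA) is dispensed, compound pinned in, then luciferase/luciferin detector mix added. After 8 min at ambient temperature, light output is measured.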
Numbers without * were called inactive; ? = inconclusive; . = no result given; ! = not confirmed by another sample; [ ] = remark or other dose. Unless noted, the call rests on the fitted dose curve; in most records, active means well fitted curve in the direction sought with a large enough effect; inconclusive means small, poorly fitted or top-dose-only effect, or another doubt; inactive means no such curve, though single readings can be large; an effect the other way counts as inactive or inconclusive. Potency means the concentration at half of the fitted maximal effect.

SMILES	p53ts 39C kill	p53ts 32C tox	Casp1 inh	IkB signaling	Caspase-7 inhib	FLuc inh
Cc1c(NC(=O)c2cc(-n3cnnc3)ccc2Cl)cccc1-c1nc2ccccc2o1	-23.8%	?	0.3%	?	1.3%	7.94µM*
CCS(=O)(=O)c1oc(-c2ccc(F)cc2)nc1S(=O)(=O)c1ccccc1	2.51µM*	?	.	?	.	.
O=C(/C=C/c1ccc(O)c(O)c1)OCCc1ccccc1	-20.6%	-7.9%	-1.4%	.	-1.4%	.
O=C1c2ccccc2S(=O)(=O)N1CC1CC(c2ccccc2)=NO1 (configuration not stated)	-8.1%	-21.6%	1.0%	-1.6%	-0.3%	?
O=C(Nc1ccc(-c2cn3ccsc3n2)cc1)C1CC1	5.01µM*	6.31µM*	0.7%	0.1%	-3.4%	6.31µM*
Cc1ccc(NC(=O)Cn2cc(S(=O)(=O)N3CCCC3)c(S(=O)(=O)N3CCCC3)c2)cc1C	-6.6%	-5.7%	.	?	.	.
CCc1c(C)c2ccc(O)c(CN3CCN(c4ccc(OC)cc4)CC3)c2oc1=O	7.94µM*	?	.	-2.7%	.	.
CCOc1ccccc1NC(=O)c1nc(S(=O)(=O)Cc2cccc(C)c2)ncc1Cl	3.16µM*	15.8µM*	.	?	.	.
CCc1nnc(NC(=O)c2nc(S(=O)(=O)Cc3cccc(C)c3)ncc2Cl)s1	5.01µM*	?	.	5.0%	.	.
CCOC(=O)c1[nH]c2ccc(OC)cc2c1NC(=S)N1CCN(c2cccc(C)c2C)CC1	?	11.2µM*	.	.	.	.
CCOC(=O)C1=C(CN2CCCCC2)NC(=O)NC1c1ccc(OC)cc1 (configuration not stated)	.	-0.5%	.	.	.	.
COc1ccc2c(=O)c(-c3nc(C)cs3)coc2c1	.	.	.	.	.	2µM*
CC(C)(C)C(=O)c1sc(Nc2ccccc2)nc1N	?	-24.7%	-1.3%	?	-0.8%	12.6µM*
c1cnc2c(OCc3nc4ccccc4[nH]3)cccc2c1	?	-25.6%	-1.0%	?	-0.8%	20µM*
Cc1cccc(-c2noc(Cc3ccc(Cl)cc3)n2)c1	6.6%	1.8%	-0.9%	-4.8%	-0.8%	-3.8%
O=C(NCc1cccnc1)C1CCN(Cc2cc3ccccc3n2Cc2cccc(Cl)c2)CC1	12.6µM*	20.6%	.	?	.	.
O=C1NC(=O)[C@@H]2C3c4ccccc4C=CN3[C@H](C(=O)c3cccs3)[C@H]12 (some centres not stated)	-5.3%	-1.1%	.	8.5%	?	25.1µM*
Cc1nc(N)sc1-c1csc(N(C)c2ccc(O)cc2)n1	-23.5%	-21.1%	0.2%	13.4%	-1.5%	12.6µM*
CCOC(=O)c1c(NC(=O)c2ccn(CC)n2)sc2c1CCCC2	-17.6%	2.9%	-2.2%	0.2%	-2.1%	0.4%
CNC(=S)N/N=C(\C)c1ccc(C(C)(C)C)cc1	-13.3%	.	.	.	.	.
Cn1nnc(-c2ccc(OCc3ccccc3F)cc2)n1	-24.5%	-28.4%	-3.1%	14.8%	-1.4%	25.1µM*
Cc1c(/C=N\NC(=O)C2COc3ccccc3O2)c2ccccc2n1C (configuration not stated)	-9.9%	.	.	.	.	.
CCOc1cccc(C2c3c(oc4ccc(F)cc4c3=O)C(=O)N2CCc2ccc(OC)cc2)c1 (configuration not stated)	16.8%	-9.0%	.	-1.0%	.	.
Cc1cc(C)c2nc(N(Cc3cccnc3)C(=O)CCS(=O)(=O)c3ccccc3)sc2c1	-1.4%	1.5%	.	1.3%	.	.
Cc1cc(C)c2sc(N(Cc3cccnc3)C(=O)CCS(=O)(=O)c3ccccc3)nc2c1	15.8µM*	-1.5%	.	0.9%	.	.
SMILES	p53ts 39C kill	p53ts 32C tox	Casp1 inh	IkB signaling	Caspase-7 inhib	FLuc inh
CC(=O)c1ccc(S(=O)(=O)Nc2cccc(-c3ccc(N4CCCCCC4)nn3)c2)cc1	6.31µM*	?	.	-3.6%	.	.
C=C(C)COc1ccc2c(C)c(CC(=O)OC)c(=O)oc2c1C	-10.0%	-23.7%	-6.8%	1.3%	-0.8%	15.8µM*
Cc1ccccc1C(=O)NC1(C(F)(F)F)N=C(c2ccccc2)N(Cc2ccccc2)C1=O (configuration not stated)	-6.5%	-6.1%	.	-2.0%	.	.
CC(C)(CO)NCC(O)COc1ccc2c(c1)CCC2 (configuration not stated)	-8.1%	.	.	.	.	.
N#C/C(=C\c1ccc(-c2ccc(F)cc2F)o1)c1nc2ccccc2[nH]1	6.31µM*	15.8µM*	.	-11.2%	.	.
O=C(Nc1ccc2c(c1)Cc1ccccc1-2)c1ccco1	?	?	-3.0%	1.9%	1.5%	10µM*
CCC(C)NC(=O)C1CC(c2cccc(OC)c2)=NO1 (configuration not stated)	-3.4%	-3.9%	3.5%	0.6%	-3.0%	0.2%
COc1ccc(Cn2c(CCC(=O)Nc3ccc(CC#N)cc3)nc3cccnc32)cc1	-4.1%	2.3%	2.1%	3.1%	-2.3%	2.0%
Cc1ccc(-c2cc(C(=O)Nc3c(C#N)cnn3C)no2)cc1	?	?	2.9%	-1.9%	-2.3%	12.6µM*
CCOC(=O)c1[nH]c(C)c(C(=O)Nc2ccc3c(c2)OCCO3)c1C	-7.0%	1.7%	-0.3%	-1.5%	0.3%	-10.3%
Cc1cc(=O)n2[nH]c(-c3ccc(F)cc3)nc2n1	10µM*	12.6µM*	1.5%	?	0.2%	12.6µM*
Cc1oc2c(O)c(O)ccc2c(=O)c1-c1cnn(-c2ccccc2)c1	-2.0%	-25.1%	-1.1%	?	-1.8%	-4.4%
O=C(COC(=O)CCC(=O)c1ccc(F)cc1)Nc1ccc(N2CCOCC2)cc1	-5.4%	1.9%	1.4%	0.8%	-1.8%	-1.3%
c1cn2cc(-c3ccc4c(c3)OCO4)nc2s1	12.6µM*	15.8µM*	-2.3%	0.1%	-1.5%	7.94µM*
O=C(COc1ccc2oc(-c3ccccc3)cc(=O)c2c1)NCc1ccco1	-19.8%	-19.1%	-0.9%	10.0%	-2.9%	7.94µM*
CCS(=O)(=O)c1ncc(Cl)c(C(=O)NCc2ccccc2)n1	12.6µM*	?	.	?	.	.
O=C(COc1ccc(C(=S)N2CCOCC2)cc1)N1CCCC1	6.6%	-1.7%	0.4%	-1.1%	-0.1%	2.7%
O=C(NCC(c1cccnc1)N1CCc2ccccc2C1)C(=O)Nc1ccccc1 (configuration not stated)	6.4%	-8.1%	.	?	.	.
Cc1ccc(NC(=O)CCN2C(=O)CSC2=O)c(C)c1	14.4%	5.8%	.	.	.	.
COc1cccc2sc(Nc3nnc(-c4cccs4)o3)nc12	12.6µM*	?	-10.4%	?	-10.8%	15.8µM*
Cc1cccc(NC(=O)c2cnc3ccccn3c2=O)c1	12.9%	0.8%	-1.7%	1.2%	0.6%	-0.1%
CCCCOc1ccccc1C1CC(=O)Nc2cc(OC)c(OC)cc21 (configuration not stated)	-10.9%	12.2%	.	0.5%	.	.
CC1CCN(c2nc(-c3ccc(C(C)(C)C)cc3)nc3ccccc23)CC1	10µM*	15.8µM*	.	-1.3%	.	.
